Assay outcomes as filed in PubChem.
SW480 rereplic: A quantitative high throughput screen for small molecules that induce DNA re-replication in SW480 colon adenocarcinoma cells; Potency, µM (highest dose often 46.1 µM), without a hit: at the top dose re-replication activation, actives largely listed as activators; SW480 DNA re-replication, Hoechst DNA content imaging, 48 h; AID 624297, 2012; 340,000 tested, 1.8% active; further: potency means the concentration at half of the fitted maximal effect; % of control where 0% means no effect; nearly all actives have a fitted effect of over 55% in size
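Treated cells incubate 48 hr (37 C, 5% CO2), are stained 40 min with Hoechst, and nuclear fluorescence is enumerated; a rise in nuclei with high DNA signal marks re-replication.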
BCR signal inh: qHTS Assay to Find Inhibitors of Chronic Active B-Cell Receptor Signaling; AID 493014, 2011; ABC-DLBCL IkBa-CBG/CBR reporter, luminescence ratio, 4 h; Potency, µM (highest dose often 46.1 µM), without a hit: at the highest dose activity change, negative = inhibition, actives largely listed as inhibitors; 340,000 tested, 0.05% active; active means well fitted inhibition curve with a large enough effect in the signal ratio, with a control signal flat, not every such curve was filed as active; inconclusive means small, poorly fitted or top-dose-only effect, or effect the other way, or a change in a side signal; the % refers to the signal ratio;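 further: potency means the concentration at half of the fitted maximal effect; plate controls were basal doxycycline-induced cells for no effect and cells given 10 µM MG132 for full effect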
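Concentration-response series (up to 46 uM) were applied to TMD8 dual-reporter cells for 4 h at 37C with doxycycline. Green/red ratio, after filter-overlap correction, defined %Activity; red signal alone was normalised to basal cells and zero luminescence.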
DT40 TDP1 CPT: qHTS for Inhibitors of human tyrosyl-DNA phosphodiesterase 1 (TDP1): qHTS in cells in presence of CPT; Potency, µM (doses to about 46.2 µM), for the others: at the highest dose activity change, negative = growth inhibition, most hits filed as inhibitors; chicken DT40 Tdp1-/-;hTDP1 cells + 20 nM CPT, ATP luminescence, 48 h; 420,000 tested, 12% active; AID 686979, 2013; further: potency means the concentration at half of the fitted maximal effect; on the % scale 0 is the no-effect control and ±100 the full control effect; nearly all actives have a fitted effect of over 55% in size
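Chicken DT40 Tdp1-/- cells stably complemented with human TDP1 were seeded at 400 cells/well in medium containing 20 nM camptothecin, exposed to pin-transferred compounds, and grown at 37 °C for at least 48 hr. Viability was read as ATP luminescence.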
IL1B secr inh: qHTS for Inhibitors of Inflammasome Signaling: IL-1-beta AlphaLISA Primary Screen; AID 743279, 2014; 360,000 tested, 4.7% active; activity change, % at 57.5 µM; THP-1 LPS/ATP IL-1B secretion, AlphaLISA, 16 h; hits give low values; in the data active means activity change below about -50%; inconclusive means mostly about -30% to -49%; further: on the % scale 0 is the no-effect control and ±100 the full control effect
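THP-1 cells pretreated 1 hr with compounds (up to 57.5 uM final), then stimulated with LPS (250 ng/mL final) plus ATP (1.25 mM final); secreted IL-1B measured by AlphaLISA after 16 hr, decreased signal indicating inhibition.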
TDP1 cell noCPT: qHTS for Inhibitors of human tyrosyl-DNA phosphodiesterase 1 (TDP1): qHTS in cells in absence of CPT | AID 686978, 2013 | Potency, µM (titrated, usually from 46.2 µM), for the others: at the highest dose activity change, negative = growth inhibition, actives largely listed as inhibitors | 420,000 tested, 15% active | DT40 Tdp1-/- hTDP1 cells, no CPT, ATP luminescence, 48 h; further: potency means the concentration at half of the fitted maximal effect; on the % scale 0 is the no-effect control and ±100 the full control effect; nearly all actives have a fitted effect of over 55% in size
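Growth of hTDP1-complemented DT40 Tdp1-knockout cells is measured by ATP luminescence after at least 48 hr compound exposure at 37 °C, with DMSO substituting for the 20 nM CPT used in the parallel screen.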
MCF10A rereplic: A quantitative high throughput screen for small molecules that induce DNA re-replication in MCF 10a normal breast cells; 350,000 tested, 2.9% active; MCF 10A DNA re-replication, Hoechst nuclear intensity, 48 h; Potency, µM (top dose mostly 46.1 µM), inactives show top-dose activity, positive = re-replication, usual class: activators; further: potency means the concentration at half of the fitted maximal effect; % of control where 0% means no effect; nearly all actives have a fitted effect of over 50% in size
* hit, by the source's call; ! = not confirmed by another sample; [ ] = another dose, or the depositor's remark. A selection: hits, their analogues and other compounds. The true share with any hit is near 19%. Unless noted, the call rests on the fitted dose curve; in most records, active means well fitted curve in the direction sought with a large enough effect; inconclusive means small, poorly fitted or top-dose-only effect, or another doubt; inactive means no such curve, though single readings can be large; an effect the other way counts as inactive or inconclusive.

How did CCOc1ccc(OC(=O)c2cn(-c3ccc(C)cc3)c(=O)c3ccccc23)cc1 do in these assays?
DT40 TDP1 CPT: inconclusive; TDP1 cell noCPT: 16µM*

What do the screens show for `CCN(CC)S(=O)(=O)c1cccc(S(=O)(=O)N2CCCCC2)c1`?
SW480 rereplic: 7%; BCR signal inh: 4%; DT40 TDP1 CPT: -6%; IL1B secr inh: -2; TDP1 cell noCPT: -8%; MCF10A rereplic: -1%

Results for O=[N+]([O-])c1ccc(/C=N/Nc2ccnc3cc(Cl)ccc23)o1 ?
SW480 rereplic: 3.7µM*; BCR signal inh: inconclusive; DT40 TDP1 CPT: 15µM*; IL1B secr inh: -94*; TDP1 cell noCPT: 16µM*; MCF10A rereplic: 12%

Results for Cc1ccc(Nc2nc(N/N=C/c3c[nH]c4ccccc34)nc(N3CCOCC3)n2)cc1 ?
SW480 rereplic: 13µM*; BCR signal inh: inconclusive; DT40 TDP1 CPT: 21µM*; IL1B secr inh: -67*; TDP1 cell noCPT: 8.2µM*; MCF10A rereplic: inconclusive

How did CC(=O)NNC(=O)c1[nH]c2ccc(Br)cc2c1-c1ccccc1 do in these assays?
SW480 rereplic: inconclusive; BCR signal inh: inconclusive; DT40 TDP1 CPT: -19%; IL1B secr inh: 12; TDP1 cell noCPT: -1%; MCF10A rereplic: 2%

Results for O=c1c(O)cccc2cc(O)c(O)c(O)c12 ?
SW480 rereplic: -18%; BCR signal inh: 13%; DT40 TDP1 CPT: inconclusive; IL1B secr inh: 0; TDP1 cell noCPT: 21µM*; MCF10A rereplic: -2%

How did COc1cc(NC(=O)c2cccs2)c(C(=O)OCC(=O)c2cc(C)n(-c3ccccc3)c2C)cc1OC do in these assays?
SW480 rereplic: -1%; BCR signal inh: 5%; DT40 TDP1 CPT: inconclusive; IL1B secr inh: 15; TDP1 cell noCPT: 21µM*; MCF10A rereplic: 57%

Results for CC(C)C[C@@H]1COc2cccc(N3CCN(Cc4ccccc4F)CC3)c2S(=O)(=O)N1 ?
DT40 TDP1 CPT: inconclusive; IL1B secr inh: -7; TDP1 cell noCPT: inconclusive

Results for CC(NC(=O)Nc1nnc(C(F)(F)F)s1)(C(F)(F)F)C(F)(F)F ?
SW480 rereplic: inconclusive; BCR signal inh: 13%; DT40 TDP1 CPT: 4.1µM*; IL1B secr inh: -62*; TDP1 cell noCPT: 5.2µM*; MCF10A rereplic: 12µM*

Results for Cc1ccc(NC(=O)CN2C(=O)CCc3cc(S(=O)(=O)N4CCCCC4)ccc32)cc1C ?
DT40 TDP1 CPT: inconclusive; TDP1 cell noCPT: 21µM*

How did C[C@@H]1CN([C@H](C)CO)C(=O)CCCn2cc(nn2)CO[C@H]1CN(C)C(=O)C1CC1 do in these assays?
DT40 TDP1 CPT: 20%; IL1B secr inh: 6; TDP1 cell noCPT: inconclusive

Results for O=C(c1ccc(Oc2ccc(C(F)(F)F)cn2)cc1)N1CCN(c2ccccc2)CC1 ?
SW480 rereplic: -3%; BCR signal inh: inconclusive; DT40 TDP1 CPT: -9%; IL1B secr inh: -10; TDP1 cell noCPT: 29µM*; MCF10A rereplic: 26%

What do the screens show for `CCOc1ccccc1NC(=O)C1CCC(CNS(=O)(=O)c2ccc3c(c2)CCCC(=O)N3)CC1` (centres undefined)?
DT40 TDP1 CPT: inconclusive; TDP1 cell noCPT: 23µM*

What do the screens show for `CCc1ccc(NC(=O)Cn2c(=O)n(CCC(=O)NCCc3ccc(Cl)cc3)c(=O)c3ccccc32)cc1`?
DT40 TDP1 CPT: 2%; TDP1 cell noCPT: -1%

How did COc1ccc(-c2csc(Nc3cccnc3)n2)cc1OC do in these assays?
SW480 rereplic: 0%; BCR signal inh: -1%; DT40 TDP1 CPT: inconclusive; IL1B secr inh: inconclusive; TDP1 cell noCPT: inconclusive; MCF10A rereplic: 6%

Results for COc1ccc(C(C(=O)NC2CCCCC2)N(C(=O)c2ccccn2)c2cccnc2)cc1 (centres undefined) ?
SW480 rereplic: inconclusive; BCR signal inh: 1%; DT40 TDP1 CPT: 15%; IL1B secr inh: 0; TDP1 cell noCPT: 1%; MCF10A rereplic: -3%

How did Cc1nn(C)c(C)c1/C=C/C(=O)O do in these assays?
SW480 rereplic: 5%; BCR signal inh: 0%; DT40 TDP1 CPT: 2%; IL1B secr inh: 7; TDP1 cell noCPT: 6%; MCF10A rereplic: 2%

How did Cc1c(C(=O)N2CCCC2)oc2c1-c1nn(CC(=O)NCCCN3CCCCC3)cc1CC2 do in these assays?
SW480 rereplic: -10%; BCR signal inh: 1%; DT40 TDP1 CPT: -2%; IL1B secr inh: -27; TDP1 cell noCPT: 2%; MCF10A rereplic: -1%

Results for CCN(CC(=O)Nc1c(F)cccc1F)C(=O)C1CCN(S(=O)(=O)c2ccccc2C(=O)OC)CC1 ?
SW480 rereplic: -15%; DT40 TDP1 CPT: 0%; IL1B secr inh: -18; TDP1 cell noCPT: -19%; MCF10A rereplic: 4%

How did CC1CCCCN1CCCNc1ccc(C(CC(N)=O)NC(=O)Cc2cccc3ccccc23)cc1[N+](=O)[O-] (centres undefined) do in these assays?
SW480 rereplic: -1%; BCR signal inh: inconclusive; DT40 TDP1 CPT: 9%; IL1B secr inh: -2; TDP1 cell noCPT: -1%; MCF10A rereplic: -1%

What do the screens show for `CCc1ccccc1NC(=O)C1CCCN(S(=O)(=O)c2ccc3c(c2)CC(C)N3C(C)=O)C1` (centres undefined)?
SW480 rereplic: 16%; BCR signal inh: 13%; DT40 TDP1 CPT: -26%; IL1B secr inh: 2; TDP1 cell noCPT: inconclusive; MCF10A rereplic: 15%

What do the screens show for `Cc1cc(C(F)(F)F)c(C#N)c(SCC(=O)Nc2nc3ccccc3s2)n1`?
BCR signal inh: inconclusive; DT40 TDP1 CPT: inconclusive; IL1B secr inh: 0; TDP1 cell noCPT: 18µM*; MCF10A rereplic: inconclusive
